In PubChem BioAssay (NCI) one finds growth data, which are given here for eight compounds.

Some test systems named below: NCI-H23 lung; NCI-H226 lung; NCI-H322M lung; HOP-62 NSCLC; NCI-H460 lung; HOP-92 NSCLC; NCI-H522 lung; A549/ATCC NSCLC; 786-0 renal; COLO 205 colon; DU-145 prostate; K-562 leukemia; MALME-3M melanoma; MDA-MB-231 breast; RXF 393 renal; SF-268 CNS; SF-295 CNS; SF-539 CNS; UACC-257 melanoma; M14 melanoma.
Holding throughout (experiment): NCI-60 one-dose screen, 48 h (100 = growth as untreated, 0 = no growth, -100 = all killed)
What all share (details): 10 µM unless noted

This is part of a sample that, as a whole, favours compounds with a hit. Of some 83,000 tested, about 20% had one in any assay.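 Single-dose data. Exposure time 48 hours. Values below 10 considered active.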 Values without a mark were called inactive. The source made the active and inactive calls.

Consider `Nc1cc2c3c(cccc3c1)C(=O)N(CCN1CCCC1)C2=O`, for which the growth is 39.5% with NCI-H23 lung; -7.42% (active) with NCI-H226 lung; 54.5% in the assay with NCI-H322M lung; 44.4% in the assay with HOP-62 NSCLC; 2.15% (active) in the assay with NCI-H460 lung; 27.5% with HOP-92 NSCLC. Besides, the growth in the assay with NCI-H522 lung is 29.3%; with A549/ATCC NSCLC, 14.8%; with 786-0 renal, 46.4%; with COLO 205 colon, 14%; with DU-145 prostate, 28.4%; in the assay with K-562 leukemia, 14.7%. Besides, the growth with MALME-3M melanoma is 41.5%; in the assay on MDA-MB-231 breast, 55.2%; with RXF 393 renal, 48.2%; in the assay with SF-268 CNS, 33.7%; in the assay on SF-295 CNS it was 44.5%; in the assay with SF-539 CNS it was 29%. For the same compound, the growth is 51.3% in the assay on UACC-257 melanoma and 49.4% with M14 melanoma.

As to `O=C(Cc1ccc(F)c(F)c1)Nc1cc(C2(C(F)(F)F)CC2)nn1Cc1ccccc1`, the growth was -9.81% (active) in the assay with NCI-H23 lung; 8.26% (active) with NCI-H226 lung; 13.4% in the assay on NCI-H322M lung; -0.0766% (active) in the assay with HOP-62 NSCLC; 0.876% (active) with NCI-H460 lung; -17.7% (active) in the assay with HOP-92 NSCLC. Moreover, the growth in the assay with NCI-H522 lung is -24.6% (active); in the assay with A549/ATCC NSCLC, 9.17% (active); in the assay with 786-0 renal, 12.1%; in the assay on COLO 205 colon, -86.7% (active); in the assay with DU-145 prostate, 20.5%; in the assay with K-562 leukemia, 13.3%. The growth is -37.7% (active) in the assay on MALME-3M melanoma; -70.7% (active) with MDA-MB-231 breast; -26.9% (active) with RXF 393 renal; 9.11% (active) with SF-268 CNS; -1.31% (active) in the assay with SF-295 CNS; 16.3% in the assay with SF-539 CNS. In addition, the growth is -14.6% (active) with UACC-257 melanoma and 20.2% in the assay on M14 melanoma.

With `C#CCOc1nc(C)cc(C)c1C#N`, the growth in the assay on NCI-H23 lung is 95.6%; with NCI-H226 lung it was 97%; in the assay with NCI-H322M lung, 105%; in the assay with HOP-62 NSCLC, 92.2%; in the assay on NCI-H460 lung it was 102%; in the assay with HOP-92 NSCLC it was 71.4%. The growth with NCI-H522 lung was 89.3%; in the assay on A549/ATCC NSCLC, 97.7%; in the assay with 786-0 renal, 99.6%; in the assay on COLO 205 colon, 111%; in the assay with DU-145 prostate, 104%; in the assay on K-562 leukemia, 100%. The growth was 99% in the assay with MALME-3M melanoma; 94.5% in the assay with MDA-MB-231 breast; 106% with RXF 393 renal; 99.6% in the assay on SF-268 CNS; 104% in the assay on SF-295 CNS; 97.9% in the assay with SF-539 CNS. Moreover, the growth was 103% in the assay on UACC-257 melanoma and 98.1% in the assay with M14 melanoma.

For `Cc1cc(C(=O)c2ccccc2)c(C)c2c1[nH]c1ccc(Cl)cc12`, the growth in the assay on NCI-H23 lung is 24.6%; with NCI-H226 lung, 50.6%; in the assay on NCI-H322M lung, 42%; in the assay with HOP-62 NSCLC it was 34.3%; in the assay with NCI-H460 lung it was 5.49% (active); in the assay with HOP-92 NSCLC, 54.8%. Moreover, the growth is 20.8% with NCI-H522 lung; 19.6% with A549/ATCC NSCLC; 24.4% in the assay on 786-0 renal; -24.8% (active) in the assay on COLO 205 colon; 1.86% (active) in the assay on DU-145 prostate; 11.9% in the assay with K-562 leukemia. Further, the growth is 33.7% in the assay with MALME-3M melanoma; 30.6% in the assay on MDA-MB-231 breast; 18.9% with RXF 393 renal; 22.8% in the assay with SF-268 CNS; 6.92% (active) with SF-295 CNS; -14.9% (active) in the assay on SF-539 CNS. Further, the growth in the assay with UACC-257 melanoma is 66.1%; in the assay with M14 melanoma, 19.6%.

On to `C=C1C(=O)O[C@H]2[C@H]1CC/C(COC(=O)C(=O)c1c[nH]c3ccccc13)=C\CC[C@@]1(C)O[C@@H]21`, for which the growth in the assay on NCI-H23 lung was -42.8% (active); in the assay on NCI-H226 lung, -61.6% (active); in the assay with NCI-H322M lung, 24.6%; in the assay on HOP-62 NSCLC, 2.66% (active); with NCI-H460 lung, 6.72% (active); in the assay with HOP-92 NSCLC it was -74.3% (active). For the same compound, the growth in the assay with NCI-H522 lung was -62% (active); in the assay on A549/ATCC NSCLC it was 9.03% (active); in the assay with 786-0 renal, -75.8% (active); in the assay on COLO 205 colon it was -62.2% (active); in the assay with DU-145 prostate, -31.4% (active); in the assay on K-562 leukemia it was -4.12% (active). Also, the growth in the assay on MALME-3M melanoma is -63.1% (active); in the assay with MDA-MB-231 breast, -56.8% (active); with RXF 393 renal, -89.1% (active); with SF-268 CNS it was -46.3% (active); with SF-295 CNS it was 56.6%; in the assay on SF-539 CNS, -65.3% (active). In addition, the growth is -69.3% (active) in the assay with UACC-257 melanoma and -57.2% (active) with M14 melanoma.

For `O=S(=O)(O)c1ccc(N/N=C/c2ccccc2Cl)cc1`, the growth with NCI-H23 lung was 108%; in the assay with NCI-H226 lung it was 111%; in the assay with NCI-H322M lung it was 108%; with HOP-62 NSCLC it was 123%; in the assay on NCI-H460 lung, 109%; in the assay with HOP-92 NSCLC, 116%. Besides, the growth with NCI-H522 lung is 96.9%; with A549/ATCC NSCLC it was 99.5%; in the assay with 786-0 renal, 95.6%; in the assay on COLO 205 colon, 112%; in the assay on DU-145 prostate, 116%; in the assay on K-562 leukemia it was 95.6%. Moreover, the growth in the assay on MALME-3M melanoma was 109%; in the assay on MDA-MB-231 breast it was 118%; in the assay with RXF 393 renal, 125%; with SF-268 CNS, 103%; with SF-295 CNS, 108%; with SF-539 CNS it was 101%. The growth with UACC-257 melanoma is 116%; with M14 melanoma, 99.9%.

For the compound `Cc1cc(NCc2cc(Nc3ccnc4cc(Cl)ccc34)ccc2F)nc(N2CCN(C)CC2)n1`, the growth in the assay with NCI-H23 lung is 39.3%; in the assay on NCI-H226 lung it was 64.1%; with NCI-H322M lung, 33.8%; with HOP-62 NSCLC, 6.67% (active); in the assay with NCI-H460 lung, -45.3% (active); with HOP-92 NSCLC, 45.4%. In addition, the growth with NCI-H522 lung is -30.8% (active); in the assay on A549/ATCC NSCLC, 23%; with 786-0 renal, -69.7% (active); with COLO 205 colon it was -73.4% (active); in the assay with DU-145 prostate it was 23.4%; in the assay with K-562 leukemia it was -37.2% (active). Further, the growth in the assay on MALME-3M melanoma was -68.3% (active); with MDA-MB-231 breast, -43.9% (active); with RXF 393 renal it was -27.1% (active); in the assay on SF-268 CNS, 12.6%; in the assay on SF-295 CNS it was -60.9% (active); in the assay with SF-539 CNS it was -75.3% (active). In addition, the growth in the assay with UACC-257 melanoma is -59.7% (active); in the assay on M14 melanoma, -73.1% (active).

In the case of `COc1cc(/C=C/C(=O)c2cccc(-n3cc(-c4ccccc4)[nH]c3=O)c2)ccc1O`, the growth in the assay on NCI-H23 lung is 84.5%; in the assay on NCI-H226 lung it was 105%; in the assay with NCI-H322M lung, 85.4%; in the assay with HOP-62 NSCLC, 129%; with NCI-H460 lung, 89.2%; in the assay on HOP-92 NSCLC it was 45.3%. The growth with NCI-H522 lung is 26.2%; in the assay with A549/ATCC NSCLC it was 66.7%; in the assay on 786-0 renal it was 74%; in the assay on COLO 205 colon, 100%; in the assay on DU-145 prostate, 81.1%; in the assay on K-562 leukemia, 20.9%. The growth in the assay on MALME-3M melanoma is 90.8%; in the assay on MDA-MB-231 breast, 90.3%; with RXF 393 renal, 20%; with SF-268 CNS, 66.5%; in the assay on SF-295 CNS, 65.7%; with SF-539 CNS it was 85.7%. The values for the growth in the assay with UACC-257 melanoma and in the assay with M14 melanoma were 68.8% and 84.7%, respectively.
